Structures are written as SMILES. Values joined by “and” are separate entries in the source; they are usually repeats but may differ in a detail not shown here. Equal values may be shown once. Inconclusive results are not listed. Some compounds were tested as several samples or in several runs, with calls that do not always agree. Active and inactive are the calls of the source. The calls were made as follows: active = hit-call score of the fitted dose curve at least 0.9, where 1 is the maximum; inconclusive = response in the unintended direction; inactive = score below 0.9.

The assay deals with Cellular tumor antigen p53 (Homo sapiens) (UniProt P04637). As to the kind of experiment: TOX21_p53_BLA_p4_ratio: Tox21 HCT-116 p53 Agonism Beta-lactamase Assay, Ratio, Phase 4 (AID 2283601). An excerpt: TOX21_p53_BLA_p4 is a cell-based, single-readout assay that uses HCT116, a human intestinal cell line, […] in a 1536-well plate.TOX21_p53_BLA_p4_ratio is an assay readout measuring reporter gene via receptor activity and designed using inducible reporter (beta lactamase induction) detected with GAL4 b-lactamase reporter gene. The signal is derived from the ratio of cleaved (ch2) to uncleaved (ch1)reporter gene substrate used as the measure of target activity.Data from the assay component TOX21_p53_BLA_p4_ratio was analyzed into 1 assay endpoint. This assay endpoint, TOX21_p53_BLA_p4_ratio, was analyzed in the positive analysis fitting direction relative to DMSO as the negative control and baseline of activity. Using a type of inducible reporter, gain-of-signal activity can be used to understand changes in the reporter gene as they relate to the gene TP53. Furthermore, this assay endpoint can be referred to as a primary readout, because this assay has produced multiple assay endpoints where this ratio serves a reporter gene function to understand target activity. To generalize the intended target to other relatable targets, this assay endpoint is annotated to the DNA binding intended target family, where the subfamily is tumor suppressor.
Cellular tumor antigen p53 (Homo sapiens), sequence (P04637 whole entry, looked up, the tested form may be a part): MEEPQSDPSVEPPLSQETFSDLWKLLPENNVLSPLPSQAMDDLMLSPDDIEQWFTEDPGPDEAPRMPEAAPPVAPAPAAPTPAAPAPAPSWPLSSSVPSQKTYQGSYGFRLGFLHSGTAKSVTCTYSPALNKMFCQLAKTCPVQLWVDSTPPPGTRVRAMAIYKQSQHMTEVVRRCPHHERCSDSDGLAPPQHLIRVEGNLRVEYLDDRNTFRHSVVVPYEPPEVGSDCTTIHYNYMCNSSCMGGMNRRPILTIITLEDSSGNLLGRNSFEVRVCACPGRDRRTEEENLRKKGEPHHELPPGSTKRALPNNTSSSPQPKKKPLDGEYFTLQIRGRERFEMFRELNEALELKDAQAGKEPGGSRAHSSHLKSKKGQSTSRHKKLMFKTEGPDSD
Thawing Method: Place 14 mL of pre-warmed thaw medium into a 15 mL of conical tub. Remove the vial of cells to be thawed from liquid nitrogen and thaw rapidly by placing at 37C in a water bath with gentle agitation for 1-2 minutes. Decontaminate the vial by wiping with 70% ethanol before opening in a biological safety cabinet. Transfer the vial contents drop-wise into 14 mL of thaw medium in a sterile 15-mL conical tub. Centrifuge cells at 900 rpm for 4 minutes and resuspend in thaw medium. Transfer contents to the T75 tissue culture flask containing Thaw Medium and place flask in a humidified 37C/5% CO2 incubator. Switch to growth medium at first passage.Propagation Method: Aspirate medium, rinse once in DPBS, add 0.25% Trypsin/EDTA and swirl to coat the cell evenly. Add an equal volume of Growth Medium to inactivate Trypsin after 2-3 minutes incubation at 37C. Centrifuge cells at 900 rpm for 4 minutes and resuspend in growth medium. Cell should be passage or fed at least twice a week.Assay Protocol: Harvest cells from culture in growth medium and resuspend in assay medium. 2.2 Dispense 4000 cells/5 uL/well into 1536-well black/clear bottom plates using a Multidrop dispenser. After the cells were incubated at 37C for 5 hours, 23 nL of compounds dissolved in DMSO were transferred to the assay plate by a PinTool resulting in a 217-fold dilution. Incubate the plates for 16 hours at 37C, 5% CO2. Add 1 uL of 6X LiveBLAzer FRET B/G (CCF4-AM) Substrate Mixture to each well using a BioRAPTR dispenser and incubate the plates at room temperature for 2 hours. Measure fluorescence intensity at 460 and 530 nm emission and 405 nm excitation by an Envision detector. Data is expressed as the ratio of 460nm/530nm emissions. Add 4 uL of Cell-titer Glo to each well using BioRAPTR and incubate the plates at room temperature for 2 hours. Measure fluorescence intensity by a VewLux plate reader.
In the case of `O=C(Cl)CCl`, the result was inactive. The same measure, in the same setting: the value for `Oc1ccc(Cl)c(Cl)c1` was “inactive”; that for `O=C(NCc1cccnc1)Nc1ccc([N+](=O)[O-])cc1` was “inactive”.

Take `CCCCCCCCCCCCCCCCn1cc[n+](C)c1`: the AC50 – broadly, the concentration at which the activity in the assay is half-maximal – is 71.6 µM (active) and 77.7 µM (active) and 60.1 µM (active); the result was inactive. As for `CCOP(=S)(OCC)Oc1ncn(-c2ccccc2)n1`, the outcome was inactive. The same measure, in the same setting: the value for `CC(NC(C)(C)C)C(=O)c1cccc(Cl)c1` (stereo not given) was “inactive”; that for `CC(=O)C(Cl)(Cl)Cl` was “inactive”; that for `CN1[C@@H]2CC[C@H]1CC(O)C2` (stereo not given in full) was “inactive”. Still for that read-out and setting: the value for `CCCCCl` was “inactive”; that for `CNC(=O)OCC[N+](C)(C)C` was “inactive”.

`CNC(C)(C)Cc1ccccc1`: the result was inactive.

Take `CC1(C)S[C@@H]2[C@H](N)C(=O)N2[C@H]1C(=O)O`: the outcome was inactive. In the case of `Clc1ccc(CSC(Cn2ccnc2)c2ccc(Cl)cc2Cl)cc1` (stereo not given), the AC50 is 15.4 µM (active). Consider `Clc1ccc(C(Cl)(Cl)Cl)cc1Cl`, for which the outcome was inactive.

In the case of `CCOP(=S)(OCC)Oc1cnc2ccccc2n1`, the outcome was inactive. On the same count and under the same terms, the value for `O=C(Nc1ccccc1)N(Cc1ccc(Cl)cc1)C1CCCC1` was “inactive”; that for `CCOC(=O)COc1ccc(Cl)cc1Cl` was “inactive”; that for `CCCOC(=O)c1ccccc1C(=O)OCCC` was “inactive”. Same read-out and setting: the value for `CCCCCCI` was “inactive”; that for `CCS(=O)(=O)C(C)(C)S(=O)(=O)CC` was “inactive”; that for `O=C1CCCCC1CN1CCCCC1` (stereo not given) was “inactive”. On the same count and under the same terms, the value for `NCCCNCCCN` was “inactive”.

As to `S=C=Nc1cccc2ccccc12`, the concentration at half-maximal activity (AC50) was 32.4 µM (active). For `CC1=C2[C@H]3OC(=O)[C@@H](C)[C@@H]3CC[C@@]2(C)C=CC1=O`, the outcome was inactive.

For the compound `O=[N+]([O-])c1ccc(CCl)cc1`, the result was inactive.

For `CC(=O)c1cc2c(cc1C)C(C)(C)C(C)CC2(C)C` (stereo not given), the outcome was inactive.

In the case of `O=[N+]([O-])c1cc(C(F)(F)F)c(Cl)c([N+](=O)[O-])c1Cl`, the AC50 was 21.9 µM (active).

`CCNCC(O)c1cccc(O)c1` (stereo not given): the result was inactive. The same measure, in the same setting: the value for `NCC1(CC(=O)O)CCCCC1` was “inactive”; that for `Oc1cc(Cl)cc(Cl)c1` was “inactive”; that for `Nc1ccccc1C(=O)OCCc1ccccc1` was “inactive”. For the compound `Oc1cc(Cl)c(Cl)c(Cl)c1Cl`, the AC50 was 7.69 µM (active). On to `CCCCCCCCCBr`, for which the result was inactive. As to `CC(C)OC(=O)C(O)(c1ccc(Cl)cc1)c1ccc(Cl)cc1`, the AC50 was 69.8 µM (active). In the case of `CCCSC(=O)Cl`, the result was inactive. Take `C=CC(C)(CCC=C(C)C)OC(=O)c1ccccc1N` (stereo not given): the outcome was inactive. In the case of `CCCCCCCCCCCCCCCCCCn1cc[n+](C)c1`, the result was inactive. On the same count and under the same terms, the value for `ClCC(Cl)Cl` was “inactive”. The same measure, in the same setting: the value for `C=C(Cl)Cl` was “inactive”.

The record behind these values is PubChem BioAssay (EPA / NIEHS).
